Measurements: PubChem BioAssay AID1259336 (Sattelle Laboratory, UCL Respiratory, Division of Medicine, …, 2017)
Active and inactive are the calls of the source. No stated cut-off is given here; in the data, active means log2 fold change growth below about -1.8; inactive means the rest.

Assay: anthelmintic activity against nematode growth – whole organism, log2 fold change (AID 1259336);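 further: growth scored by imaging after five days at 20 °C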
Conditions: C. elegans growth, anthelmintic screen; hits give low values
In the case of Cc1cccc(C(=O)Nc2ccnc(N(C)C3CCN(CC(C)C)CC3)c2)c1, the log2 fold change growth is reported as 0.418 (inactive). With CC1(C)OB(O)c2ccc(C3=NO[C@](c4cc(Cl)c(F)c(Cl)c4)(C(F)(F)F)C3)cc21 the log2 fold change growth was -2.88 (inactive). In the case of Nc1c2c(nc3sc4c(c13)CCCC4)CCCC2, the log2 fold change growth is reported as -0.177 (inactive). In the case of CO/N=C(/C(=O)OC)c1ccccc1CO/N=C(/C)c1cccc(C(F)(F)F)c1, the log2 fold change growth is reported as -0.187 (inactive). With CO/C=C(\C(=O)OC)c1ccccc1Oc1cc(Oc2ccccc2C#N)ncn1 the log2 fold change growth was -0.352 (inactive). For Cc1nn(C)c(C)c1NS(=O)(=O)c1c(Cl)cc(-c2ccnc(N3CCNCC3)c2)cc1Cl, the log2 fold change growth was -0.0922 (inactive). For CC1COC(Cn2cncn2)(c2ccc(Oc3ccc(Cl)cc3)cc2Cl)O1 (centres undefined), the log2 fold change growth was -0.72 (inactive). With O=C1O[C@@H](CO)CN1c1cc(F)c(C2=CCN(Cc3ccccc3)CC2)c(F)c1 the log2 fold change growth was 0.141 (inactive). In the case of O=C1O[C@@H](COc2ccon2)CN1c1cc(F)c(C2=CCN(Cc3ccccc3)CC2)c(F)c1, the log2 fold change growth is reported as 0.114 (inactive). In the case of Cc1cc(C2=NO[C@](c3cc(Cl)c(F)c(Cl)c3)(C(F)(F)F)C2)ccc1C(=O)NCc1ccc2c(c1)C(C)(C)OB2O, the log2 fold change growth is reported as -0.268 (inactive). In the case of Cc1nn(Cc2ccccc2)c(Cl)c1C(=O)NC1CCCCCC1, the log2 fold change growth is reported as 0.0333 (inactive). For CO[C@@H]1CN(c2ccc(C#CC3(O)CN4CCC3CC4)c(Cc3ccccc3)n2)C[C@H]1O (some centres undefined), the log2 fold change growth was -0.086 (inactive). For CC(C)(C)C(O)C(Oc1ccc(-c2ccccc2)cc1)n1cncn1 (centres undefined), the log2 fold change growth was -0.263 (inactive). In the case of CCc1nn(C)c(C(=O)NCc2ccc(Oc3ccc(C)cc3)cc2)c1Cl, the log2 fold change growth is reported as -10.9 (active).
